The sample as a whole holds a higher share of hits than the screen did.
nsP2pro inh: Primary qHTS for inhibitors of NSP2Pro chikungunya virus (CHIKV). Polyprotein P1234 (Chikungunya virus (strain S27-African prototype)), Q8JUX6. FRET peptide cleavage, nsP2pro, fluorescence 1 h. Potency, µM (series often up to 24.9 µM), most hits filed as inhibitors. 31,000 compounds, 1.1% hits; calls by dose curve; note: nearly all actives have a fitted effect of over 60% in size
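Enzyme 150 nM, substrate 2.5 uM (both final); Tris-HCl 10 mM pH 8.0 + 0.01% Tween 20; cpd up to 25 uM, 7 pts; 15 min preinc., 1 h RT; fluorescence ex 525/em 598.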
Of the large screens only hits and unclear results are named; the others gave an inactive call; ! = repeats disagree.

O=C(NC1CCN(Cc2cccc(-c3cccs3)c2)CC1)c1cccc(Cl)c1	none
O=S1(=O)N=C(Oc2ccccc2Br)c2ccccc21	none
CCOC(=O)c1ccoc1-c1ccc2ncnc(NCc3ncc[nH]3)c2c1	none
COC(=O)C1=C(C)NC(C)=C(C(=O)OCCc2ccc(N3CCN(C(c4ccccc4)c4ccccc4)CC3)cc2)C1c1cccc([N+](=O)[O-])c1 (stereo unspecified)	none
CC(C)(C)OC(=O)N1CCN(c2ccc(NCc3occc3-c3ccc(C#N)cc3)cc2)CC1	none
CC12CC(O)C3CC1(O[C@@H]1O[C@H](CO)[C@@H](O)[C@H](O)[C@H]1O)C3(COC(=O)c1ccccc1)C(=O)O2 (stereo partly specified)	none
CCN(CC)C(=O)N1CCC(c2noc(COc3ccc(F)cc3)n2)C1 (stereo unspecified)	none
CN(Cc1ccccc1)Cc1nnc(C(=O)N2CCC[C@@H]2c2cccc(F)c2)n1-c1ccccc1	none
CCc1cccc(-n2nnnc2N2CCN(C(=O)Cc3ccc(C)c(F)c3)CC2)c1	none
CN(C)CCCNc1nc(CN2CCN(C(c3ccc(Cl)cc3)c3ccc(Cl)cc3)CC2)nc2ccccc12	none
Cc1nc2c(NC3CCN(C(=O)c4cnccn4)CC3)cccn2n1	nsP2pro inh 11.2µM
Oc1cc(NCc2ccc(Cl)cc2)cc2cccnc12	none
C=C1CC[C@@H](O)[C@]2(C)CC[C@H]3C(=C)C(=O)O[C@@H]3[C@@H]12	none
O=c1cc(-c2ccncc2)oc2c(-c3cccc(CO)c3)nccc12	nsP2pro inh 14.1µM
O=C([C@H]1O[C@H](CCN2CCC(CO)CC2)CC[C@@H]1O)N1CCN(c2ccccc2)CC1	none
CC(=O)OC1CC2C(C)(C)C(=O)C=CC2(C)C2CC(=O)C3=C(CCC3C3=CC(O)OC3=O)C12C (stereo unspecified)	none
O=C(O)CC1CCC(c2ccc(NC(=O)c3nnc(Nc4ccc(F)c(F)c4)o3)cc2)CC1 (stereo unspecified)	none
CN(c1ccccc1)c1ccc(CNc2nn3c(=O)c4ccccc4nc3s2)cc1	none
Cc1nn(CC(=O)N2CCCCCC2)c(=O)c2nc(C(C)C)sc12	none
Oc1ccc(CNc2ccccc2C(F)(F)F)c2cccnc12	none
O=C(COc1ccccc1CNc1ccccc1)Nc1ccc(F)cc1	none
Cc1noc(C)c1C(=O)N1CC(n2cc(COCc3ccccc3)nn2)C1	none
O=C(O)c1ccc(-c2ccc3ncnc(NCc4nccs4)c3c2)o1	nsP2pro inh 11.2µM
CN(CC(=O)Nc1ccc(N2CCOCC2)cc1)Cc1ccccc1O	none
Cc1ccc(Cl)cc1NC(=O)c1cnc(N2CCCCC2)c2ccccc12	none
CC1=CC(=O)C2(OC3OC(C)C(O)C(OC(=O)/C=C/c4ccccc4)C3O)C=COC(OC3OC(CO)C(O)C(O)C3O)C12 (stereo unspecified)	none
CN1CCN(c2ccc(NC(=O)CN(C)Cc3c(O)ccc4ccccc34)cc2)CC1	nsP2pro inh 12.6µM
CN(C)Cc1nnc(C2CC(NC(=O)c3cc(-c4cccn4C)n[nH]3)C2)n1C (stereo unspecified)	nsP2pro inh 0.501µM
O=C(NCc1ccnc2[nH]ccc12)c1cccc(Br)c1	nsP2pro inh 11.2µM
CC(C)(C)OC(=O)N1CCC(c2ccc(NCc3ccc(-c4ccc(C#N)cc4)o3)cc2)CC1	none
COc1ccccc1-c1ccc2c(n1)CN(Cc1ccccc1C)C(=O)CO2	none
Cc1cc(C)nc(NC(=S)N2CCN(c3ccc(C(F)(F)F)cc3[N+](=O)[O-])CC2)c1	none
CS(=O)(=O)c1ccc(CN2CCC(C(O)c3ccccn3)CC2)cc1 (stereo unspecified)	nsP2pro inh 11µM
CC(=O)NCCC(=O)N1CCCCC1C(=O)Nc1ccc(-n2nc(C)cc2C)cc1 (stereo unspecified)	none
O=C(Cc1ccc(Cl)cc1)Nc1cnccc1C(=O)O	none
CCOCCCNC(=O)C(c1ccc(OC)cc1)N(Cc1cccs1)C(=O)CNC(C)=O (stereo unspecified)	none
Cc1ccc(C)c(N2CCN(C(=O)Cn3ncc4ccsc4c3=O)CC2)c1	none
CN(C)Cc1nnc(C2CC(NC(=O)Cc3c(F)cccc3Cl)C2)n1C (stereo unspecified)	none
C=CC(C)(O)CC/C=C(/C)COC(=O)C(C)C1CCC(C)(C=C)O1 (stereo unspecified)	none
O=C(/C=C/c1ccc(O)c(O)c1)OC[C@H]1O[C@@H](OC2CCCCC2O)[C@H](O)[C@@H](O)[C@@H]1O (stereo partly specified)	none
CCCc1ccc(OCC(=O)N(Cc2nc(-c3cccnc3)no2)C(C)C)cc1	none
O=C(/C=C/c1ccc(O)c(O)c1)O[C@H]1[C@H](O)C[C@](O)(C(=O)O)C[C@H]1OC(=O)/C=C/c1ccc(O)c(O)c1	none
C/C=C/c1cc(OC)c2c(c1)[C@@H](C)[C@@H](c1ccc(O)c(OC)c1)O2	none
O=C(O)c1cccc(O)c1O	none
CN(C)C(=O)N1CCN(C2CCNCC2)C(=O)C1	nsP2pro inh 13µM
Cc1c(P(=S)(c2ccccc2)c2ccccc2)c2ccccc2n1Cc1ccccc1	none
CC1=CC2/C=C(\C)CCC(O)C(O)/C=C/C(=O)OC23C(=O)NC(CC(C)C)C3C1C (stereo unspecified)	none
CC(=O)OCC1=C(C(=O)O)N2C(=O)[C@@H](NC(=O)Cc3cccs3)[C@H]2SC1	none
CCOc1ccc(NC(=O)Cn2cc(C(=O)c3ccc(CC)cc3)c(=O)c3cc4c(cc32)OCO4)cc1	none
CC1=CC2OC3[C@H](O)C[C@@](C)([C@]34CO4)[C@@]2(CO)[C@H](O)C1=O (stereo partly specified)	nsP2pro inh 0.313µM
O=C(O)/C(S)=C/c1c[nH]c2ccc(F)cc12	nsP2pro inh 11.1µM
[2H]C([2H])([2H])C(O)([C@@H](C)/C=C/[C@@H](C)[C@H]1CC[C@H]2/C(=C/C=C3C[C@@H](O)C[C@H](O)C3)CCC[C@]12C)C([2H])([2H])[2H]	none
Nc1cccc2c1CN([C@H]1CCC(=O)NC1=O)C2=O	none
CN(C)c1cccc(-c2nc(N3CCC(C(N)=O)CC3)ncc2F)c1	none
COc1ccc(Nc2ccc3c(n2)CN(Cc2ccccc2C)C(=O)CO3)cc1	nsP2pro inh 4.47µM
CCOc1ccc(S(=O)(=O)N2CCN(c3ccc(Cl)c(Cl)c3)CC2)c2ccccc12	none
Cc1ccc(-c2cc(-c3cccnc3)nc3c(C)noc23)c(C)c1	none
COc1cccc(CN2Cc3cc(NC(=O)Cc4cccs4)ccc3OCC2=O)c1OC	none
CC(=O)O[C@H]1C[C@@H](O)C(C)(C)C2C[C@@H](OC(C)=O)[C@]3(C)C(CC[C@@]4(C)[C@H](c5ccoc5)OC(=O)[C@H]5O[C@]543)[C@]21C (stereo partly specified)	none
C[C@H]1[C@@H]2[C@@H](O)C([C@H](C)C(=O)NCc3cccs3)CC[C@@]2(C)CC[C@@H]1NC(=O)COc1ccccc1 (stereo partly specified)	none
CC(C)C[C@H]1C(=O)N2CCC[C@H]2[C@]2(O)O[C@](NC(=O)[C@@H]3C[C@@H]4c5cccc6[nH]cc(c56)C[C@H]4N(C)C3)(C(C)C)C(=O)N12	none
CC(Cc1ccc2c(c1)OCO2)NCC(O)c1ccc(O)c(O)c1 (stereo unspecified)	nsP2pro inh 11µM
C=C1CC/C=C(/C(=O)O)CCC2C1CC2(C)C (stereo unspecified)	none
CC(=O)NCC1CN(C(=O)NCc2ccc(OC(F)(F)F)cc2)CC12CCCCC2 (stereo unspecified)	none
CC1(C)S[C@@H]2[C@H](N)C(=O)N2[C@@H]1C(=O)O	none
Cc1n[nH]c(C)c1CNC(=O)C1CCN(c2cn[nH]c(=O)c2)C1 (stereo unspecified)	none
CC(=O)OC[C@]12C[C@H](OC(=O)CC(C)C)C(C)=C[C@H]1O[C@@H]1[C@H](O)[C@@H](O)[C@@]2(C)[C@]12CO2	none
C#CCN(Cc1cc2c(=O)n(C)c(CN3CCN(C)CC3)nc2cc1Cl)c1ccc(C(=O)NCc2cccnc2)cc1	none
CC1(C)CCC2(C(=O)OC3OCC(O)C(O)C3O)CCC3(C)C(=CCC4C5(C)CC(O)C(OC6OC(COC7OCC(O)C(O)C7O)C(O)C(O)C6O)C(C)(C)C5CCC43C)C2C1 (stereo unspecified)	none
CC(=O)OC1CC(C)(C(=O)O)CC2C3=CC(=O)C4C5(C)CCC(OC6OC(C(=O)O)C(O)C(O)C6OC6OC(C(=O)O)C(O)C(O)C6O)C(C)(C)C5CCC4(C)C3(C)CCC12C (stereo unspecified)	none
OB1OCc2cc(F)ccc21	none
Cc1c(P(=O)(c2ccccc2)c2ccccc2)c2ccccc2n1C	nsP2pro inh 11.2µM
O=C1N/C(=C\c2ccco2)C(=O)N1Cc1ccccc1	nsP2pro inh 12.6µM
O=c1c2ccc(-c3cn[nH]c3)cc2nc2sc(Nc3ccc4c(c3)CCC4)nn12	none
O=C(COc1ccccc1CNc1ccc(F)cc1)Nc1ccc(F)cc1	none
Cn1ncnc1[C@H]1c2n[nH]c(=O)c3cc(F)cc(c23)N[C@@H]1c1ccc(F)cc1	none
